Records with an inconclusive call do not appear. Values without a mark were called inactive. Calls of active or inactive are those of the source. Unless noted, calls come from the whole dose curve; as a rule, active = well fitted inhibition curve with a large enough effect; inconclusive = small, poorly fitted or top-dose-only effect; inactive = no such curve, though single readings can be large or run the other way.
Target: Atrial natriuretic peptide receptor 1 (Homo sapiens) (UniProt P16066)
Assay: Natriuretic polypeptide receptor (hNpr1) antagonism - Pilot screen (AID 1347049; calls by dose curve;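 note: HEK293 cells with hNpr1 and GloSensor cGMP luciferase stimulated by 0.1 nM hNppA; agonist-evoked cGMP luminescence read 20 min after hNppA addition; % is set by controls: 0 for no effect and ±100 for the full control effect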)
Conditions: hNpr1 cells, antagonist mode cGMP read-out; series mostly up to 57.5 µM; activity change, negative = inhibition: at the top concentration
Summary of the method: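 Receptor antagonism read as cGMP-dependent luminescence in hNpr1/pGS-40F HEK293 cells: pre-read after 30 min compound exposure, post-read 20 min after hNppA agonist at 0.1 nM final, all at room temperature, protected from light; A-71915 titration as control.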

Sequence of Atrial natriuretic peptide receptor 1 (Homo sapiens) (P16066 whole entry, looked up): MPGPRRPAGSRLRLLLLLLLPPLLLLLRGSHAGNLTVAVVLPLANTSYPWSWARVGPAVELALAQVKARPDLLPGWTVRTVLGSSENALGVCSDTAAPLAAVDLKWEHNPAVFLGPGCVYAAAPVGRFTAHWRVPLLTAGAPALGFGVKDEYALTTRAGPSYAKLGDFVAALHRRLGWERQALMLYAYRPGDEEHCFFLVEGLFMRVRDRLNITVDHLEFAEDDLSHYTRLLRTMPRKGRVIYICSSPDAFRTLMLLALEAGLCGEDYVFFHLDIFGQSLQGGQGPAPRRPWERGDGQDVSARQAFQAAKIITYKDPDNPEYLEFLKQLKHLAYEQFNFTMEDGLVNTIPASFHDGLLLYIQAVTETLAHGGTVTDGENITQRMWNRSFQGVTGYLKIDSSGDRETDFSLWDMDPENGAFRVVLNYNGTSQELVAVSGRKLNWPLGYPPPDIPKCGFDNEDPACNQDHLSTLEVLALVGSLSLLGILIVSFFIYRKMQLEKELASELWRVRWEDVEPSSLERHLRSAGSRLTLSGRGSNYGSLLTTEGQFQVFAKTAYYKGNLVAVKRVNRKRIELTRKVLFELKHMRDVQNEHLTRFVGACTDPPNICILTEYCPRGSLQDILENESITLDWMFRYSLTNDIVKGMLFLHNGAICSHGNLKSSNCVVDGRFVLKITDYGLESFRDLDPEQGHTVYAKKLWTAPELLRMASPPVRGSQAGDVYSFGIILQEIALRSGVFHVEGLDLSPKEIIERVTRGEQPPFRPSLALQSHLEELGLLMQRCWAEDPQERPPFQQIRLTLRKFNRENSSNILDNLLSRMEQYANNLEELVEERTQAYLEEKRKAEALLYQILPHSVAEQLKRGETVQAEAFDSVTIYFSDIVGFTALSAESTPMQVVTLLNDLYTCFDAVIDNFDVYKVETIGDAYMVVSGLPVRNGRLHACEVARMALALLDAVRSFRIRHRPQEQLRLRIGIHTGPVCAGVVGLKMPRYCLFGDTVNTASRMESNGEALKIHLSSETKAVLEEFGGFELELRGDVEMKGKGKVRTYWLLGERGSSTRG

Structure (SMILES)	activity change, negative = inhibition
O=c1c(-c2ccc(O)cc2)coc2cc(O)ccc12	1.15%
Clc1ccc(C(c2ccc(Cl)cc2)n2cc[n+](CC(OCc3ccc(Cl)cc3Cl)c3ccc(Cl)cc3Cl)c2)cc1 (stereo not given)	-13%
Clc1ccc(Cn2c(CN3CCCC3)nc3ccccc32)cc1	-3.7%
CC/C(=C(\c1ccccc1)c1ccc(OCCN(C)C)cc1)c1ccccc1	11.6%
CC(=O)O[C@]1(C(C)=O)CC[C@H]2[C@@H]3C=C(Cl)C4=CC(=O)[C@@H]5C[C@@H]5[C@]4(C)[C@H]3CC[C@@]21C	-3.28%
C[N+](C)(C)CCCCCC[N+](C)(C)C	5.3%

Target: Atrial natriuretic peptide receptor 2 (Homo sapiens) (UniProt P20594)
Assay: Natriuretic polypeptide receptor (hNpr2) antagonism - Pilot subtype selectivity assay (AID 1347050; calls by dose curve; note: % is set by controls: 0 for no effect and ±100 for the full control effect)
Conditions: NPR2-expressing cells, cGMP antagonist-mode read-out; series mostly up to 38.3 µM; activity change, negative = inhibition: at the top concentration
Summary of the method: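 Antagonist mode: compounds (LOPAC1280, seven 1:5 dilutions) added 30 min before 1 nM hNppC stimulation of hNpr2-HEK293 cGMP-sensor cells; luminescence read before and 20 min after agonist at ambient temperature.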

Sequence of Atrial natriuretic peptide receptor 2 (Homo sapiens) (P20594 whole entry, looked up): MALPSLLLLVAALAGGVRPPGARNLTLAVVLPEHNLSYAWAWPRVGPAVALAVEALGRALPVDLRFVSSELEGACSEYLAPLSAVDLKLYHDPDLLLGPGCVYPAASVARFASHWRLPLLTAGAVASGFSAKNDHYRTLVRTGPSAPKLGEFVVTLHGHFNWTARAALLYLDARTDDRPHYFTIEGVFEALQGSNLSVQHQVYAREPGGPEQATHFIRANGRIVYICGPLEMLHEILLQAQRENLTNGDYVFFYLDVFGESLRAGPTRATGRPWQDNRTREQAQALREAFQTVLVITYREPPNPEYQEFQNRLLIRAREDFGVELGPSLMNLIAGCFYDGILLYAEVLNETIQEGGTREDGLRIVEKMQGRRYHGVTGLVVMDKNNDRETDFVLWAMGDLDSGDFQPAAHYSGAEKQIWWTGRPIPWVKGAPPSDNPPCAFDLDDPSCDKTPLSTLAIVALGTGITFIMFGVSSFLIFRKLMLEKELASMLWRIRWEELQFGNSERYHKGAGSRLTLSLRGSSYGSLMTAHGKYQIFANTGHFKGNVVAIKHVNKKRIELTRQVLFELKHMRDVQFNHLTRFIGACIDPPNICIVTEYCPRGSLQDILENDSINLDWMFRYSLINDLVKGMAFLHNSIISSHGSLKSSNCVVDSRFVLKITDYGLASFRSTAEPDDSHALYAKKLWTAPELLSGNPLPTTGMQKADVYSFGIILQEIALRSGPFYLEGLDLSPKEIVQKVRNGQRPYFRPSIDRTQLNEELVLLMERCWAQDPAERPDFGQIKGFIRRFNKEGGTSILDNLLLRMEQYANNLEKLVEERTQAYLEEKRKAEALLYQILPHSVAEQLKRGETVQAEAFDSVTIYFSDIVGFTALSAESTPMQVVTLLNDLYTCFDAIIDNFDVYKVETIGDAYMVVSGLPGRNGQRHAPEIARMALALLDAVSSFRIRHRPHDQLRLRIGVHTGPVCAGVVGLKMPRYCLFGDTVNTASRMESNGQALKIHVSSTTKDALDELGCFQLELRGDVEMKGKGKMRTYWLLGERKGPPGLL

Structure (SMILES)	activity change, negative = inhibition	outcome
O=c1c(-c2ccc(O)cc2)coc2cc(O)ccc12	-4.29%	–
Clc1ccc(C(c2ccc(Cl)cc2)n2cc[n+](CC(OCc3ccc(Cl)cc3Cl)c3ccc(Cl)cc3Cl)c2)cc1 (stereo not given)	-1.05%	–
CC/C(=C(\c1ccccc1)c1ccc(OCCN(C)C)cc1)c1ccccc1	-0.999%	–
CC(=O)O[C@]1(C(C)=O)CC[C@H]2[C@@H]3C=C(Cl)C4=CC(=O)[C@@H]5C[C@@H]5[C@]4(C)[C@H]3CC[C@@]21C	-14.8%	–
C[N+](C)(C)CCCCCC[N+](C)(C)C	–	inactive

Tested on: not listed separately
Assay: NS1 protein of Zika virus - qHTS assay to identify small molecule inhibitors in human HEK 293 cells (AID 1347053); note: nearly all actives have a fitted effect of over 55% in size; note: potency is the fitted concentration of half-maximal effect;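 for activity change, negative = inhibition: plate controls were infected untreated cells for no effect and uninfected cells for full effect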
Conditions: HEK293 ZIKV MR766 infection, NS1 TR-FRET, 24 h; series mostly up to 46.1 µM; activity change, negative = inhibition: at the top concentration
Summary of the method: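 Readout was TR-FRET using paired anti-NS1 antibodies after 24 h infection of HEK 293 cells with ZIKV MR766 (MOI = 0.5). Compound preceded virus by 1 h; reduced signal reflects lower NS1 expression.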

Structure (SMILES)	activity change, negative = inhibition	Potency
NC(=O)[C@@H](CCC(F)(F)F)N(Cc1ccc(-c2ncon2)cc1F)S(=O)(=O)c1ccc(Cl)cc1	1.54%	–
O=C(Nc1ccccc1Br)N[C@@H]1CCN(c2ccc(C(F)(F)F)cn2)C1	10.2%	–
c1ccc2c(Cc3c[nH]c4ccccc34)c[nH]c2c1	-28.7%	–
O=C1NC(=O)C(=Cc2cccc(C(F)(F)F)c2)S1	0.65%	–
CO[C@H]1C[C@@H]2CC[C@@H](C)[C@@](O)(O2)C(=O)C(=O)N2CCCC[C@@H]2C(=O)O[C@H]([C@H](C)C[C@@H]2CC[C@H](OP(C)(C)=O)[C@H](OC)C2)CC(=O)[C@H](C)C=C(C)[C@@H](O)[C@@H](OC)C(=O)[C@H](C)C[C@H](C)C=CC=CC=C1C	-7.72%	–
CC(C)(C)NC(=O)Nc1cccc(Nc2ncc(F)c(NC(C)(C)CO)n2)c1	4.4%	–
COc1ccc(-c2cc(=O)c3c(O)cc(O)cc3o2)cc1O	5.9%	–
CC(=NNC(=S)N1CCC1)c1ccccn1	–	16.6 µM (active)
Cc1c[nH]c(C=C2C(=O)Nc3ccccc32)c1CCC(=O)O	10.3%	–
O=c1c(-c2ccc(O)cc2)coc2cc(O)ccc12	–	inactive
CC[C@@]1(O)C[C@H](O[C@H]2C[C@H](N(C)C)[C@H](O[C@H]3C[C@H](O)[C@H](O[C@H]4CCC(=O)[C@H](C)O4)[C@H](C)O3)[C@H](C)O2)c2c(cc3c(c2O)C(=O)c2c(O)cccc2C3=O)[C@@H]1C(=O)OC	0.305%	–
CO[C@H]1C=CO[C@@]2(C)Oc3c(C)c(O)c4c(O)c(c5c(c4c3C2=O)NC2(CCN(CC(C)C)CC2)N=5)=NC(=O)C(C)=CC=C[C@H](C)[C@H](O)[C@@H](C)[C@@H](O)[C@@H](C)[C@H](OC(C)=O)[C@H]1C	8.83%	–
C=C1C(=O)OC(CCCCCCCC)C1C(=O)O (stereo not given)	1.08%	–
Clc1ccc(C(c2ccc(Cl)cc2)n2cc[n+](CC(OCc3ccc(Cl)cc3Cl)c3ccc(Cl)cc3Cl)c2)cc1 (stereo not given)	–	11.8 µM (active)
O=c1c(-c2ccc(O)cc2)coc2cc(OC3O[C@H](CO)[C@H](O)[C@H](O)[C@H]3O)cc(O)c12 (stereo not given in full)	2.36%	–
COc1ccc2c(Oc3ccc(NC(=O)c4c(C)n(CC(C)(C)O)n(-c5ccccc5)c4=O)cc3F)ccnc2c1	5.33%	–
CN(C)Cc1cccc(N=C(c2ccccc2)c2c(O)[nH]c3cc(C(=O)N(C)C)ccc23)c1	7.2%	–

Structure (SMILES)	activity change, negative = inhibition	Potency
NC1CCC(Nc2nc(Nc3ccc(C(=O)N4CCCCC4)cc3)c3ncn(-c4cccc(F)c4)c3n2)CC1 (stereo not given)	3.56%	–
Clc1ccc(Cn2c(CN3CCCC3)nc3ccccc32)cc1	–	inactive
N#CC(=C(N)Sc1ccccc1N)C(C#N)=C(N)Sc1ccccc1N	4.36%	–
CC=C(C)C(=O)O[C@H]1C(C)=C[C@]23C(=O)[C@@H](C=C(CO)[C@@H](O)[C@]12O)[C@H]1[C@@H](C[C@H]3C)C1(C)C	–	11.8 µM (active)
CC/C(=C(\c1ccccc1)c1ccc(OCCN(C)C)cc1)c1ccccc1	34.4%	–
CC(=O)O[C@]1(C(C)=O)CC[C@H]2[C@@H]3C=C(Cl)C4=CC(=O)[C@@H]5C[C@@H]5[C@]4(C)[C@H]3CC[C@@]21C	–	inactive
Cc1ccc(/C=N/NC(=O)c2ccccc2Oc2ccccc2)o1	2.85%	–
CNC1CCC(N(Cc2cccc(-c3ccncc3)c2)C(=O)c2sc3c(F)ccc(F)c3c2Cl)CC1 (stereo not given)	–	10.5 µM (active)
CC(C)n1cnc2c(NCCCCCCNC(=O)OC(C)(C)C)nc(NCCO)nc21	0.727%	–
NS(=O)(=O)c1cccc2c1C(=O)c1cccc(O)c1C2=O	–	3.32 µM (active)
N#C[C@H]1C[C@H]2C[C@@H]2N1C(=O)[C@@H](N)C12CC3CC(CC(O)(C3)C1)C2	7.59%	–
C[C@H]1[C@H](NC(=O)C(=NOC(C)(C)C(=O)O)c2csc(N)n2)C(=O)N1S(=O)(=O)O	-3.68%	–
CC=CC[C@@H](C)C(=O)[C@H]1C(=O)N[C@@H](C(C)C)C(=O)N(C)CC(=O)N(C)[C@@H](CC(C)C)C(=O)N[C@@H](C(C)C)C(=O)N(C)[C@@H](CC(C)C)C(=O)N[C@@H](C)C(=O)N[C@H](C)C(=O)N(C)[C@@H](CC(C)C)C(=O)N(C)[C@@H](CC(C)C)C(=O)N(C)[C@@H](C(C)C)C(=O)N1C	-19.8%	–
C=C1C(=O)[C@@]23C(CC[C@@H]1[C@H]2O)[C@@]12CO[C@]3(O)[C@@H](O)[C@@H]1C(C)(C)CC[C@@H]2O (stereo not given in full)	–	9.35 µM (active)
NC[C@@H]1O[C@@H](O[C@H]2[C@@H](O)[C@H](O[C@@H]3[C@@H](O)[C@@H](N)C[C@H](N)[C@H]3O[C@H]3O[C@H](CN)[C@@H](O)[C@@H](O)[C@H]3N)O[C@H]2CO)[C@H](N)[C@@H](O)[C@@H]1O	2.03%	–
NC(=O)c1ccc2nc(-c3ccc(Oc4ccc(Cl)cc4)cc3)[nH]c2c1	2.68%	–
C[N+](C)(C)CCCCCC[N+](C)(C)C	–	inactive

From PubChem BioAssay (NCATS)
